Experimental data taken from PubChem BioAssay (EPA / NIEHS).
Active and inactive are the calls of the source. Rule for the calls: active = hit-call score of the fitted dose curve at least 0.9, where 1 is the maximum; inactive = score below 0.9.

assay: ATG_MRE_CIS: Attagene CIS-FACTORIAL HepG2 Assay for human Metal Responsive Element (MRE) (AID 2282954); conditions: HepG2 MRE cis-reporter transcription, Attagene multiplex; actives raise or lower the signal
Method: ATG_CIS is a cell-based, multiplexed-readout assay that uses HepG2, a human liver cell line, with measurements taken at 24 hours after chemical dosing in a 24-well plate.ATG_MRE_CIS is one of 52 assay component(s) measured or calculated from the ATG_CIS assay. It is designed to make measurements of mRNA induction, a form of inducible reporter, as detected with fluorescence intensity signals by Reverse transcription polymerase chain reaction (RT-PCR) and Capillary electrophoresis technology.Data from the assay component ATG_MRE_CIS was analyzed into 1 assay endpoint. This assay endpoint, ATG_MRE_CIS, was analyzed with bidirectional fitting relative to DMSO as the negative control and baseline of activity. Using a type of inducible reporter, measures of mRNA for gain or loss-of-signal activity can be used to understand the reporter gene at the transcription factor-level as they relate to the gene MTF1. Furthermore, this assay endpoint can be referred to as a primary readout, because this assay has produced multiple assay endpoints where this one serves a reporter gene function. To generalize the intended target to other relatable targets, this assay endpoint is annotated to the dna binding intended target family, where the subfamily is zinc finger.
Human liver HepG2 cells are transiently transfected with multiple reporter transcription units (MRTUs) in 6-well plates using FuGene 6 reagent (Roche; 3 ml FuGene/1 mg DNA). The MRTU constructs are regulated by a cis-regulating element (promoter). […] A major difference between the CIS and TRANS system is that in CIS activities of endogenous TFs are measured, whereas the TRANS assay evaluates changes in activities of exogenous, chimeric NR-Gal4 proteins. […] At the end of 24 hour incubation, total RNA was isolated using TriZol reagent (Invitrogen). The isolated RNA is then reverse-transcribed using oligo(dT) primer and Mo-MLV reverse transcriptase (Invitrogen) with DNAse I (Ambion) treatment for 30 min. The one-tenth of the produced cDNA was amplified by PCR using Taq DNA polymerase (Invitrogen) and two reporter sequence-specific primers. The PCR products were fluorescently labeled by primer extension with 6-arboxyfluorescein (6-FAM) 5'-labeled reporter sequence-specific primer (2 min at 95 C, 20 s at 68 C and 10 min at 72 C) and these products were digested with 5U of HpaI (New England Biolabs) for 2h at 37 C. The fragments were purified using Qiaquick PCR columns (Qiagen), analyzed on an ABI 3130xL genetic analyzer (Applied Biosystems) with peak positions identified by using a set of X-rhodamine (ROX)-labeled MapMarker1000 molecular weight standards (BioVentures). The raw capillary electrophoresis data was processed using Attagraph software (Attagene).

| Compound | outcome | AC50 |
| --- | --- | --- |
| CCCCC(CC)COC(=O)CC(C(=O)OCC(CC)CCCC)S(=O)(=O)O (stereo not given) | inactive |  |
| O=C(O)CCCCC(=O)O | inactive |  |
| Cc1ccccc1Cl | inactive |  |
| Cc1oc(-c2ccccc2)nc1CCOc1cccc2c1ccn2CCC(=O)O | inactive |  |
| O=C(OCCCCCOC(=O)c1ccccc1)c1ccccc1 | inactive |  |
| CCc1c(C(=O)NN2CCCCC2)nn(-c2ccc(Cl)cc2Cl)c1-c1ccc(Br)cc1 |  | 4.76 µM (active) |
| Oc1ccc2ccccc2c1N=Nc1ccccc1 |  | 2.47 µM (active) |
| CCCCCCCCCCO |  | 160 µM (active) |
| COc1cc(C=O)ccc1O | inactive |  |
| Cc1ccc(N(C)C)cc1 | inactive |  |
| Cc1ccc(C)c(O)c1C | inactive |  |
| O=[N+]([O-])C(CO)(CO)CO | inactive |  |
| CC1(C)NC(=O)NC1=O | inactive |  |
| CC(C)(C)c1cc(O)c(C(C)(C)C)cc1O |  | 39.2 µM (active) |
| CC1(C)CC(N=C=O)CC(C)(CN=C=O)C1 (stereo not given) | inactive |  |
| COc1ccc(S(=O)(=O)N2C(=O)[C@@](c3ccccc3OC)(N3C[C@H](O)C[C@H]3C(=O)N(C)C)c3cc(Cl)ccc32)c(OC)c1 |  | 45.5 µM (active) |
| CCCCCCCC=O | inactive |  |
| CC(=O)Oc1ccccc1C(=O)O | inactive |  |
| CCCCc1ccc2c(n1)[C@@H](c1ccc(OC)cc1C[C@H](C)C(=O)O)[C@H](C(=O)O)[C@H]2c1ccc2c(c1)OCO2 | inactive |  |
| Cc1cc(=O)[nH]c(=S)[nH]1 | inactive |  |

| Compound | outcome | AC50 |
| --- | --- | --- |
| COc1ccc2c(c1)c(CC(=O)O)c(C)n2C(=O)c1ccc(Cl)cc1 | inactive |  |
| COc1cc(/C=C/C(=O)CC(=O)/C=C/c2ccc(O)c(OC)c2)ccc1O |  | 52.6 µM (active) |
| CCOc1ccc2c(c1)C(C)=CC(C)(C)N2 |  | 148 µM (active) |
| CC(=O)OC/C=C(\C)CCC=C(C)C | inactive |  |
| CCCCCCOCCO | inactive |  |
| COc1cc(-c2nc(NC(=O)c3cc4cc(C)cc(C)c4n3CC(=O)O)sc2CCC2CCCCC2)c(OC)cc1Cl |  | 6.2 µM (active) |
| CCOC(=O)C(C)(C)Oc1ccc(Cl)cc1 | inactive |  |
| CN1CCN(Cc2cc(-c3ccc4[nH]c(=O)oc4c3)co2)[C@@H](c2ccc(F)cc2)C1 |  | 48.6 µM (active) |
| Nc1nc(N)c2nc(CNc3ccc(C(=O)N[C@@H](CCC(=O)O)C(=O)O)cc3)cnc2n1 | inactive |  |
| Cc1ccc(C(C)C)c(O)c1 | inactive |  |
| CCCCCCCCCCCC(=O)OC | inactive |  |
| C[Si]1(C)O[Si](C)(C)O[Si](C)(C)O[Si](C)(C)O1 | inactive |  |
| CNC(=O)[C@H]1O[C@@H](n2cnc3c(NCc4cc(Cl)ccc4OCc4cc(C)no4)ncnc32)[C@H](O)[C@@H]1N | inactive |  |
| Nc1ccccc1N |  | 38.2 µM (active) |
| COc1cccc2c1C(=O)c1c(O)c3c(c(O)c1C2=O)C[C@@](O)(C(=O)CO)C[C@@H]3O[C@H]1C[C@H](N)[C@H](O)[C@H](C)O1 |  | 1.66 µM (active) |
| CN[C@H]1CC[C@@H](c2ccc(Cl)c(Cl)c2)c2ccc(S(N)(=O)=O)cc21 | inactive |  |
| C[C@]12C=CC(=O)C=C1CC[C@@H]1[C@@H]2C(=O)C[C@@]2(C)[C@H]1CC[C@]2(O)C(=O)CO | inactive |  |
| CC=Cc1ccc(O)c(OC)c1 | inactive |  |
| CNCc1cc(F)ccc1Oc1ccc(Cl)c(Cl)c1 | inactive |  |
| CC(CO)OC(C)CO (stereo not given) (tested in a mixture with another compound) | inactive |  |
